Shown are actives, neighbours in structure and some others; about 1.2% of the full set was active somewhere.
eIF4E 4G PPI = inhibitors of eIF4E and eIF4G interaction in translation initiation | P63073+Q04637 | TR-FRET eIF4E-eIF4GI(517-606) binding, 2 h | inhibition, % at 21.7 µM | hit rate 0.37% among 220,000 | AID 782;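 active means inhibition above about 30%, limit read from the data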;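 further: 0% = full FRET control wells and 100% = background wells lacking eIF4GI fragment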
TNF necrop inh = blocks TNF-alpha induced death of Jurkat FADD-/- cells | hit rate 0.068% among 220,000 | activation (protection from cell death), % at 10 µM | Jurkat FADD-/- TNF necroptosis rescue, ATP luminescence, 24 h; 0 = TNF only, 100 = no-TNF cells;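 active means activation, meaning protection from cell death, of at least 50% relative to plate controls; inactive means activation below 50%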;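 further: necroptosis triggered by 40 ng/mL TNF-alpha added together with compound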
EBV gp42 block = EBV gp42 inhibition. hit rate 0.42% among 220,000. Q1HVG2. Fluorescence polarization binding assay, mP read-out. inhibition, % (tested at 21.74 µM); in the data active means inhibition above about 50%
Target sequence (Q1HVG2 whole entry, looked up): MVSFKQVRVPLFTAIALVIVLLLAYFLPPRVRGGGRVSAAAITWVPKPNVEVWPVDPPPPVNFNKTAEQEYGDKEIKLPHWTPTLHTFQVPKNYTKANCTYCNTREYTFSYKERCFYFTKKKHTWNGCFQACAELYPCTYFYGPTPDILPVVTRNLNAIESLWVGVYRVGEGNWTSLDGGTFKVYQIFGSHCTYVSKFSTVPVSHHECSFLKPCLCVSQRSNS
zVAD death inh = L929 zVAD cell death inhibition; L929 zVAD necroptosis rescue, ATP luminescence, 24 h; with zVAD 60 µM; hit rate 0.38% among 220,000; AID 1377; viability rescue, % at 10 µM;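 active means activation, scaled between plate controls, above about 75%, limit read from the data; inactive means activation under that limit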;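 further: 0% = zVAD with DMSO and 100% = DMSO alone without zVAD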
zVAD necrop conf = confirmed blocker of zVAD induced death in L929 cells. AID 463117. shares compounds with zVAD death inh. hit rate 16% among 760. L929 zVAD-induced necroptosis rescue, ATP luminescence, 24 h. activation (protection from necroptosis), % at 10 µM;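 active means mean protection from necroptosis of at least 50% over duplicate tests; inactive means mean protection below 50%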;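 further: 0% = cells with zVAD alone and 100% = vehicle cells without zVAD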
* hit, by the source's call; nt = no result shown.

SMILES	eIF4E 4G PPI	TNF necrop inh	EBV gp42 block	zVAD death inh	zVAD necrop conf
CCCC(=O)n1nc(-c2cccnc2)nc1NCc1cccs1	1.2	1.7	-10.7	77.1*	0.7
O=C(c1ccco1)N1CCN(c2nnc(-c3ccccc3)c3ccccc23)CC1	-3.3	-2.9	-5.5	0.5	nt
COc1ccc(-c2oc3ncnc(NCCN4CCOCC4)c3c2-c2ccc(OC)cc2)cc1	nt	-7.6	nt	19.9	nt
COCCN(Cc1ccco1)C(=O)Cn1ncc2c(=O)oc3ccccc3c21	-1.5	2.0	-16.7	-0.2	nt
O=c1c(O)c(-c2ccc3c(c2)OCO3)oc2ccccc12	-85.9	-1.4	-10.1	76.9*	0.8
Cn1c(C(=O)NCCN2CCCCCC2)cc2c(=O)n(C)c3ccccc3c21	-4.8	3.2	-25.2	84.2*	10.3
CCN(CC)c1ccc(NC(=O)c2ccc(=O)[nH]c2)cc1S(=O)(=O)Nc1ccccc1OC	0.6	-7.9	-1.7	0.9	nt
O=C(Nc1nccs1)c1ccc(-c2ccc(F)cc2)o1	0.7	5.1	0.3	83.5*	1.2
CCCC(=O)n1nc(-c2cccnc2)nc1NCc1ccccc1	-0.2	2.1	0.2	79.1*	1.2
C/C(=N\OCc1ccccc1C#N)c1cc2ccccc2o1	3.3	0.5	2.4	0.1	nt
O=C(Nc1ccccc1C(F)(F)F)c1ncn[nH]1	-1.9	-0.8	-6.7	-0.5	nt
O=c1[nH]c2ccccc2nc1-c1ccc(Cl)cc1	-6.0	1.4	-14.7	76.4*	2.1
Cc1cccc(NC(=O)Nc2ccc([N+](=O)[O-])cc2)n1	0.5	-0.5	-0.5	76.5*	40.0
C/C(=N\NC(=O)c1ccc(OC2OCCOC2Oc2ccc(C(=O)N/N=C(\C)c3ccncc3)cc2)cc1)c1ccncc1 (stereo unspecified)	-25.7	-8.3	-58.1	45.9	nt
COCCn1c(=NC(=O)/C=C/c2ccccc2)sc2cc(NC(C)=O)ccc21	3.7	-4.1	-38.0	80.5*	7.4
Cn1ccnc1SCC(=O)Nc1sccc1C#N	5.7	0.5	-1.6	4.0	nt
COc1ccccc1N(C)S(=O)(=O)c1ccc(C(=O)OCC(=O)N2CCCCCC2)cc1	-2.5	1.9	-4.7	1.2	nt
CSc1nnc(NC(=O)c2cc(=O)c3cc(C)cc(C)c3o2)s1	0.1	0.2	17.9	0.6	nt
O=C(COc1cccc(NC(=O)c2cccs2)c1)c1ccc(F)cc1	-7.3	5.9	-7.7	3.6	nt
Cc1c([N+](=O)[O-])c(C/C=N/O)nn1C	-4.5	2.4	-3.7	-0.5	nt
COc1ccc(Nc2nnc(SCc3cc([N+](=O)[O-])cc4c3OCOC4)s2)cc1	-0.6	0.1	22.2	-0.7	nt
COC(=O)C1C(=O)C(C(=O)/C=C/c2ccccc2)C(=O)CC1(C)C (stereo unspecified)	-0.6	4.4	0.3	81.2*	1.5
CCCC(=O)Nc1nc2ccc(OC)cc2s1	2.4	4.7	4.2	72.0	nt
Cc1cccc(NC(=O)Nc2ccc(C)c(C)c2)n1	-10.7	-1.4	1.8	75.0*	6.3
O=S(=O)(Nc1ccc(C(F)(F)F)cn1)c1ccccc1	3.0	5.4	-3.4	0.6	nt
SMILES	eIF4E 4G PPI	TNF necrop inh	EBV gp42 block	zVAD death inh	zVAD necrop conf
COc1ccc(NC(=O)Nc2cnccn2)cc1	-0.5	1.3	-14.1	2.0	nt
O=C(c1cccc([N+](=O)[O-])c1)n1nc(-c2ccccc2)nc1NCc1ccccc1	1.6	4.1	-16.2	80.3*	3.1
COc1ccc(Nc2ccccc2N)cc1	-1.3	-8.7	-14.2	91.6*	23.6
CCN(c1ccccc1)S(=O)(=O)c1ccc(Oc2ccc(-n3ccnc3)cc2)nc1	0.8	0.7	-3.0	86.8*	1.2
CCC(=O)n1nc(-c2cccnc2)nc1NCc1ccccc1	2.7	2.4	-12.4	79.3*	7.6
Cc1ccccc1OCc1nnc(SCC(=O)Nc2ccc3nc(SCC(=O)Nc4ccccc4)sc3c2)n1C	-0.6	-5.4	-1.0	nt	nt
COc1ccccc1N1C(=O)CC(Sc2n[nH]c(-c3cccc(C)c3)n2)C1=O (stereo unspecified)	14.3	-1.5	8.8	-0.2	nt
COc1ccc(NC(=O)CC2(CC(=O)O)CCCC2)cn1	1.9	0.4	13.0	4.2	nt
Cc1cc(SCC(=O)NC(=O)c2cccn2C)nc2ccccc12	-7.4	-1.1	-1.4	-1.0	nt
NS(=O)(=O)c1ccc(CCNC(=O)CSc2nc3ccccc3c(=O)n2CCC(=O)N2CCCCC2)cc1	0.5	0.6	-4.5	5.2	nt
CC(C)c1nnc(NC(=O)Cc2ccc(Br)cc2)s1	3.5	1.9	-16.3	nt	nt
CN1CCN(c2ccc(-c3ccnn3C(=O)Nc3cccc(C(F)(F)F)c3)cc2)CC1	5.7	6.1	2.1	84.5*	50.8*
CN(C)/C=C/C(=O)c1ccc(-n2cccc2)cc1	2.6	-0.5	1.9	77.1*	2.9
COC(=O)c1c(C)[nH]c(O)c1C=Nc1ccc(C(C)C)cc1	-10.0	-0.8	5.4	82.4*	3.7
Nn1cnn(Cc2ccccc2)c1=S	-10.6	6.2	-12.0	88.0*	31.8
Cc1nnsc1SCCNC(=O)Nc1ccc(Cl)cc1	-4.8	3.3	-1.2	78.8*	4.9
CC(C)=CC(=O)OCc1cc([N+](=O)[O-])cc2c1OCOC2	5.9	-0.1	-3.6	1.0	nt
O=C(Nc1ccc(F)cc1)Nc1ccc(N2CCCC2)c(S(=O)(=O)Nc2ccccc2Cl)c1	-0.1	2.0	-8.7	75.9*	72.1*
CCOC(=O)c1cncc(O)c1	-1.2	2.4	6.7	0.2	nt
O=C1CNC(=S)N1CCc1ccc(Cl)cc1	-0.7	20.6	-3.5	83.2*	35.0
O=C(Nc1nsc(-c2ccccc2)n1)c1cccs1	-2.0	-0.7	-3.9	75.3*	0.2
COC(=O)CNC(=O)C12CC3CC(C1)CC(c1ccc(C)cc1)(C3)C2	-2.8	0.3	4.3	4.3	nt
Cc1cc(C(=O)OCC(=O)N2CCN(C(=O)c3ccco3)CC2)c(C)n1-c1ccc(F)cc1	5.9	-1.5	-17.4	87.4*	35.4
CCCn1c(=O)c(-c2nc3ccccc3[nH]2)c(O)c2ccccc21	6.1	-0.1	-16.5	71.4	nt
COC(=O)c1cc2n(n1)CCN(Cc1ccccc1Cl)C2=O	-3.7	-1.5	-20.1	-0.2	nt
CCN1C(=O)/C(=C/c2ccc(C)s2)NC1=S	3.0	49.1	-5.3	98.5*	93.8*
Cc1ccccc1-n1c(SC/C(O)=C(\C#N)c2nc3ccccc3[nH]2)nnc1-c1ccncc1	-1.7	1.2	10.8	0.2	nt
COC(=O)c1ccn(Cc2ccccc2Cl)n1	-3.0	100.0*	-3.5	89.9*	81.3*
O=C(Nc1cnccn1)Nc1ccc(Cl)cc1Cl	-2.5	-3.1	-2.3	80.1*	1.3
Cc1ccc2nc(C)c(C(=O)NN=C3CCN(C)CC3)n2c1	-4.7	0.1	1.2	1.9	nt

Assay outcomes deposited in PubChem BioAssay by several laboratories.
